The values that follow come from PubChem BioAssay (NCATS).

The nature of test [1]: qHTS for Inhibitors of Plasmodium falciparum (CP250) proliferation (AID 504320; active = well fitted inhibition curve with a large enough effect; also: potency is read from the fitted curve at half-maximal effect). The procedure, abridged: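 Parasite growth measured as SYBR Green DNA fluorescence (ex 485, em 535 nm) after overnight lysis following 72 h culture at 37 °C, 0.3% parasitemia, 2.5% hematocrit. Values normalized against DMSO and 0.29 uM artemisinin controls, with plate-stack correction.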
In general terms: Quantitative high-throughput screening tests each substance at several concentrations.

Test [2] addresses Atrial natriuretic peptide receptor 1 (Homo sapiens) (UniProt P16066). Nature of the test: Natriuretic polypeptide receptor (hNpr1) antagonism - Pilot CMLD screen (AID 1347052).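 Also: HEK293 cells with hNpr1 stimulated by hNppA peptide at 0.1 nM; cGMP level read as GloSensor luciferase luminescence after agonist stimulation; series mostly up to about 9.2 µM.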

Records with an inconclusive call do not appear. Entries that show only a call come without a potency. Unmarked numbers belong to inactive results. Activity calls are given as the source filed them. Unless noted, calls follow the shape of the full dose curve.

Chain of Atrial natriuretic peptide receptor 1 (Homo sapiens) (P16066 whole entry, looked up): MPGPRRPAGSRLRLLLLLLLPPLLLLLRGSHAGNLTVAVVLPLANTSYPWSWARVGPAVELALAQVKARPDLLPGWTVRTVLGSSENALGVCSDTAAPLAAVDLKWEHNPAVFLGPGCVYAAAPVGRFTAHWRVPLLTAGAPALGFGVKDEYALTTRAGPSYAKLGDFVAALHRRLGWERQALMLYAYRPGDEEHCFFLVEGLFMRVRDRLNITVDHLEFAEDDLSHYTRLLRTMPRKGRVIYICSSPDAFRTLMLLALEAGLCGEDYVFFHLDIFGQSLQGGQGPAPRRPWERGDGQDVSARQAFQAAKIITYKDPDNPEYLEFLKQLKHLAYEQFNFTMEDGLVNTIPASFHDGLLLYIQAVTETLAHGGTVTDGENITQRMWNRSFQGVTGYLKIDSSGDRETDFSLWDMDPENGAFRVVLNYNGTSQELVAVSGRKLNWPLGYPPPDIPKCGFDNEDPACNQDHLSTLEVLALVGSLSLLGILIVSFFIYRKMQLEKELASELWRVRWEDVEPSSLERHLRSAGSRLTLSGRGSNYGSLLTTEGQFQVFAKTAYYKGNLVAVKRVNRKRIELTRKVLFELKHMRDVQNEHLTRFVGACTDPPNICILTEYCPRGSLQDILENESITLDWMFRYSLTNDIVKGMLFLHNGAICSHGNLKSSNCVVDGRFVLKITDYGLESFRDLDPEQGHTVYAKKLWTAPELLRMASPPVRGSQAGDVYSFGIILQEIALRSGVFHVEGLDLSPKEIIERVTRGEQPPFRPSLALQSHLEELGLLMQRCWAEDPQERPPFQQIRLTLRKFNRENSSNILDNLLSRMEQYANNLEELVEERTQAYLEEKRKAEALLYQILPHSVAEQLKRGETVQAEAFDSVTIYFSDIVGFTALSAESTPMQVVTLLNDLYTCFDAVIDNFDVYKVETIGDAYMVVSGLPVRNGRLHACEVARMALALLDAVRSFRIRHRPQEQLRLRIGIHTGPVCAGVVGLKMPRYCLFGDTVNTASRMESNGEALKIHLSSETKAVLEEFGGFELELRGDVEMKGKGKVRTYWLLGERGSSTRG

For the molecule `COc1cccc([C@H]2NC(=O)CC=C[C@H](C)[C@@H](c3cccc(OC)c3)NC(=O)CC=C[C@H]2C)c1`, the Potency entry in test [1] and in test [2] was “inactive” throughout.

As to `C[C@H]1CC[C@H]2C(=O)N(Cc3ccc(Cl)cc3)C[C@H](O)CN2[C@H]1c1ccc(Br)cc1`, the Potency entry in test [1] and in test [2] was “inactive” in each case.

On to `COC(=O)c1ccc(CN2C(=O)[C@@]3(CC(C)=C[C@@H](COc4ccccc4)O3)c3ccccc32)cc1`, for which the Potency result in test [1] and in test [2] was “inactive” throughout.

As to `CC(CCN1CCCc2nc(C)c(C)cc21)=NOC[C@@H](O)COCc1ccco1`, the Potency result in test [1] and in test [2] was “inactive” each time.

As to `COC(=O)N1C2CC(=O)O[C@H]3c4cc5c(cc4[C@]1(C)[C@@]3(Br)c1ccccc12)OCO5`, the Potency in test [1] is 1.51 µM (active). In addition, in test [2], the Potency entry is “inactive”.

`COC1=C[C@H](C(=O)NC2CCN(Cc3ccccc3)CC2)[C@H](C)[C@@H](c2ccccc2)CC1=O`: the Potency result in test [1] and in test [2] was “inactive” each time.

For the molecule `CCOC(=O)CN1C(=O)[C@]2(O[C@H](COc3ccccc3)CC3=C2CCC3)c2ccccc21`, the Potency entry in test [1] and in test [2] was “inactive” each time.
